This is a sample that favours compounds with a hit; in the whole collection about 3.5% have one here.
mHTT-CaM PPI inh: inhibitors of human mutant huntingtin-calmodulin interaction; 190,000 compounds, 3.6% hits; inhibition, % at 15 µM; AID 1671202; AlphaScreen His-mHTT/GST-CaM binding, luminescence
Pf apPOL block: Pf-apPOL DNA polymerase inhibition. Recombinant Pf-apPOL, molecular beacon fluorescence, 1.5 h. 210,000 compounds, 0.25% hits. inhibition, % at 10 µM. AID 1794808
A number is an active result; . = inactive; / = no result given. No stated cut-off is given here; in the data, active means inhibition above about 50%; inactive means the rest.

SMILES	mHTT-CaM PPI inh	Pf apPOL block
CCC(C)NC(=O)c1cnn2c(C)c(Cc3cccc(Cl)c3)c(C)nc12 (stereo not given)	82.0	.
CN(CC(O)COCc1ccccc1)C1CCCCC1 (stereo not given)	.	.
CC(C)(C)c1ccc(O)c(N=C/C=C/c2ccc([N+](=O)[O-])cc2)c1	.	.
COc1ccc(N2CCN(Cc3nc4cc(Cl)c(Cl)cc4[nH]c3=O)CC2)cc1	52.9	.
O=C(NCc1ccccn1)c1ncn[nH]1	.	.
O=C(O)CCC(=O)Nc1ccccc1Br	.	.
Cc1ccc2nc(C(=O)NCc3ccc(F)cc3F)cn2c1	.	.
CCN(CC)C(=O)CN1C(=O)C(=O)c2ccccc21	.	.
COc1ccccc1Oc1c(C)oc2cc(OCC#N)ccc2c1=O	.	.
O=[N+]([O-])c1ccccc1-c1ccc(CN2CCN(c3ccccc3F)CC2)o1	.	.
Cc1ccc(C)c(S(=O)(=O)N2CCN(C)CC2)c1	.	.
O=C(NCCN1CCCCC1)c1ccc(NC(=O)C2CC2)cc1N1CCCCCC1	.	.
O=C(NC1CCCC1)C1CCN(c2cnn(Cc3ccccc3)c(=O)c2)CC1	.	.
Fc1cc(F)cc(CN2CCc3nc(Nc4ccc5c(c4)OCO5)ncc3C2)c1	73.0	.
N#Cc1c(N)nc2sc(C(=O)c3ccc(Cl)cc3)c(N)c2c1-c1ccc(O)cc1	83	.
O=C(NC1CC2CC1CN2S(=O)(=O)c1cccnc1)c1ccccc1 (stereo not given)	.	.
CC(=O)c1ccc2c(c1)C1C=CCC1C(c1ccc(Cl)cc1Cl)N2 (stereo not given)	.	.
CCCCOc1cccc(C(=O)Nc2nnc(-c3ccco3)o2)c1	60	.
O=C(Nc1nnc(C2CC2)o1)c1ccc(S(=O)(=O)N2CCCC2)cc1	.	.
CCN1CCN(Cc2c(O)ccc3c2OC(=CC=Cc2ccccc2)C3=O)CC1	.	.
Cc1csc(=Nc2ccccc2)n1CC(O)c1ccc([N+](=O)[O-])cc1 (stereo not given)	83.0	.
COCCCNC(=O)N1CCC2(CC1)Nc1cc(F)ccc1-n1cccc12	62	.
Cc1ccc2nc(NC(=O)CN3C(=O)c4ccccc4C3=O)sc2c1	.	.
O=C1CCCC2=C1C(c1cccs1)c1c(nc(SCc3ccccc3F)[nH]c1=O)N2 (stereo not given)	.	.
O=C(C1CCCCC1)N1C[C@@H](n2cc(-c3ccc(F)cc3)nn2)[C@H](O)C[C@@H]1c1ccccc1	.	.
SMILES	mHTT-CaM PPI inh	Pf apPOL block
CSc1cc(-c2cccs2)[nH]c(=O)c1C#N	/	.
N#Cc1cnc2ccc(F)cc2c1N1CCC(C(=O)Nc2ccc(F)cc2)CC1	.	.
Cn1nc(COc2ccncc2)c2c1CCN(Cc1ccsc1)C2	.	.
FC(F)(F)c1cccc(N2COc3ccc(Cl)cc3C2)c1	.	.
CC1=Nc2cc(C(=O)NCCCN3CCC(C)CC3)ccc2Sc2ccc(Cl)cc21	53	.
CCOc1ccccc1NC(=O)c1c[nH]c(=O)n(-c2ccc(F)cc2)c1=O	72	.
CCCCC(=O)NC(c1cccs1)c1cc([N+](=O)[O-])c2cccnc2c1O (stereo not given)	96.0	.
CC(=O)C1=C(C)NC(SCC(=O)c2cccc([N+](=O)[O-])c2)=C(C#N)C1c1ccc(Cl)cc1 (stereo not given)	56	.
C(#Cc1ccccc1)CN1CCN(CC#Cc2ccccc2)CC1	.	.
CS(=O)(=O)N1CCN(C(=O)C23CC4CC(CC(C4)C2)C3)CC1	.	/
CCc1ccc2c(c1)C1(NN=C(c3ccc(C)cc3)S1)C(=O)N2 (stereo not given)	99.8	.
Cc1cccc(C2CC(c3ccc(Br)cc3)Nc3nc(N)nn32)c1 (stereo not given)	55	.
CCn1cc(NC(=O)NCCc2c[nH]c3ccccc23)c2ccccc21	72	.
O=C(Cc1nc(-c2ccccn2)n[nH]1)Nc1ccccc1F	94	.
COC(=O)Oc1ccc2c(=O)c(Oc3ccccc3Cl)coc2c1	69.0	.
COc1cccc(C(=O)NCC(C)(O)C2CC2)c1OC (stereo not given)	.	.
COc1ccc(N2CCN(c3ncc4c(n3)CCN(Cc3ccc(C)cc3)C4)CC2)cc1	.	.
CCOc1ccc(-c2c(C#N)c(N)nc(SCC(=O)c3ccc(OC)cc3)c2C#N)cc1	.	.
O=C(NCCc1ccccc1)C1CC(=O)N(CCc2c[nH]c3ccc(Cl)cc23)C1 (stereo not given)	90.0	.
O=S(=O)(O)c1cccc2cccnc12	.	.
CCN(C)c1nc(-c2cccc(F)c2F)c2c(N)n(-c3cccc(F)c3)nc2n1	.	.
CCCC(=O)N1CCc2c(c(C(=O)NCc3ccccc3)nn2C)C1	.	.
CC(=O)N(C)Cc1nn(-c2ccccc2)c2c1CN(Cc1ccccc1F)CC2	68	.
Cn1nc(C(=O)NCc2ccc(F)cc2)c2c1CCN(C(=O)c1c(F)cccc1F)C2	.	.
COc1ccc(C2Oc3ccccc3C3CC(c4cccs4)=NN32)cc1O (stereo not given)	52	.
COc1ccccc1CC(=O)NCCCc1ccccc1	.	.
Nc1ccccc1S(=O)(=O)Nc1cccc2cccnc12	100.0	.
O=C(Nc1ccc2c(c1)OCO2)c1ccc(Br)cc1	.	.

Screening results: PubChem BioAssay, University of Kansas High Throughput Screening Laboratory
